# Test results taken from PubChem BioAssay AID485297 (National Center for Advancing Translational Sciences (NCATS), 2010).
# Among all 320,000 compounds or so, about 9,100 (2.8%) were called active. Another 3% or so got no clear call; they are omitted. This is one part of a sample in which actives are shown more often than they occur. Values without a mark were called inactive. Calls follow the shape of the dose curve; as a rule, active = well fitted activation curve with a large enough effect; inconclusive = small, poorly fitted or top-dose-only effect; inactive = no such curve, though single readings can be large or run the other way.
# Experiment: qHTS Assay for Rab9 Promoter Activators; also: nearly all actives have a fitted effect of over 60% in size; as to activation, negative = inhibition: % of control where 0% means no effect
# Details: Huh7 Rab9 promoter-luciferase reporter, luminescence, 24 h; series mostly up to 9.22 µM; activation, negative = inhibition: at the top concentration
# Summary of the method: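 Huh7 cells stably carrying Rab9 promoter–luciferase reporter, plated 1500 cells/well, compound added after 2 h and incubated 24 h at 37 °C; luciferase luminescence then read after 10 min with detection reagent.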
# Potency is read from the fitted curve at half-maximal effect.
Compound,"activation, negative = inhibition",Potency
O=C(Nc1cc2ccccc2oc1=O)C1CCCCC1,–,562 nM (active)
CCNC(=O)N1CCN(S(=O)(=O)c2ccc3c(c2)OCCCO3)CC1,-0.383%,–
Cc1cc(C)c(S(=O)(=O)N2CCC(C(=O)OCc3c(C)noc3C)CC2)c(C)c1,2.51%,–
COc1ccccc1N1CCN(C(=O)C2Cc3ccccc3CN2C(=O)c2ccco2)CC1 (stereo not drawn),-6.97%,–
COc1ccc(C(=O)NCc2nnc(SCCOc3ccccc3)n2C)cc1,-2.55%,–
O=c1oc2ccc(C#CC3(O)CCCCC3)cc2cc1-n1cc(-c2ccsc2)nn1,-3.91%,–
CCn1c(=S)sc2c(=O)n(CC(=O)Nc3ccc(OC)cc3)c(C)nc21,3.7%,–
CNS(=O)(=O)c1ccc(NC(=O)Nc2ccc3c(c2)OCO3)cc1,–,3550 nM (active)
COc1cccc(CNC(=O)COc2cc(O)c3c(c2)OC(C)(C)CC3=O)c1,0.976%,–
O=C(Nc1ccc(F)cc1)c1cc2c(s1)CCCC2,–,1260 nM (active)
FC(F)(F)c1cnc(Oc2ccccc2-c2nnc(-c3ccc(Cl)cc3)o2)c(Cl)c1,-2.35%,–
O=C(c1cc(-c2ccc(F)cc2)on1)N1CCN(c2ccc(F)cc2)CC1,-3.94%,–
O=[N+]([O-])c1ccc2nc(-c3ccccn3)[nH]c2c1,–,2510 nM (active)
COc1ccc(-c2csc(NC3OC(=O)c4ccccc43)n2)cc1 (stereo not drawn),3.91%,–
C(=N/Nc1cc(N2CCOCC2)nc(N2CCOCC2)n1)/c1ccccc1,-0.95%,–
O=C(O)c1cccc(N=NN2CCCCCC2)c1,–,282 nM (active)
CC(C)Cn1c(N)c(C(=O)COC(=O)C2CCCN2C(=O)c2cccs2)c(=O)n(C)c1=O (stereo not drawn),-0.406%,–
COc1cc(C(=O)NCC(c2ccco2)N2CCCC2)ccc1OCc1ccccc1 (stereo not drawn),-5.2%,–
CCCC(=O)N1c2ccc(-c3csc(N)n3)cc2CC1C (stereo not drawn),–,2820 nM (active)
O=C(CSc1nnc(-c2ccco2)n1CC1CCCO1)c1ccccc1 (stereo not drawn),14.8%,–
Cc1ccccc1-c1nc(C#N)c(NCc2ccco2)o1,-9.43%,–
Cn1c(N)c(C(=O)COC(=O)/C=C/c2cccc(C(F)(F)F)c2)c(=O)n(C)c1=O,-0.132%,–
COc1ccc(Oc2c(Cl)cnn(-c3ccccc3)c2=O)cc1,-8.14%,–

Compound,"activation, negative = inhibition",Potency
Cc1nc2cc(-c3ccc(F)cc3)nn2c(N2CCOCC2)c1C,3.71%,–
O=C(Nc1cccc(Cl)c1)Nc1nnc(-c2ccccc2)o1,-0.239%,–
CN(CC(=O)NCc1ccc2c(c1)OCO2)CC(=O)Nc1ccc(F)c(F)c1F,-0.0955%,–
CCNC(=O)c1cccc(NC(=O)C2CC(=O)N(CCc3ccccc3)C2)c1 (stereo not drawn),-5.09%,–
Cc1nc([N+](=O)[O-])cn1CC(=O)Nc1ccc(Cl)cc1,2.29%,–
NC(=O)COC(=O)/C=C/c1ccc2ccccc2n1,1.99%,–
CC(=O)c1ccc(S(=O)(=O)NCCC(=O)N2CCN(c3ccccn3)CC2)cc1,-5.68%,–
Cc1cc(C)cc(OCC(=O)Nc2ccc(N3CCOCC3)cc2N2CCOCC2)c1,-3.26%,–
COc1cc(OC)cc(-c2c(-c3cccs3)c3cc(-c4ccc(OC)nc4)ccc3n2C)c1,-5.18%,–
CC(=O)c1ccc(N2Cc3ccccc3C2)cc1,–,1780 nM (active)
COc1ccc(N(CCC(=O)NCCc2ccccc2)S(=O)(=O)c2ccc(C)cc2C)cc1,20.1%,–
CC(=O)Nc1ccc(S(=O)(=O)NC(C)C(=O)OCCOc2ccc(F)cc2)cc1 (stereo not drawn),-2.89%,–
COc1ccc(Cl)cc1C(=O)OCC(=O)NCc1cccs1,2.82%,–
Cc1nc2ccccc2cc1C(=O)N/N=C/c1ccc([N+](=O)[O-])cc1,-2.69%,–
Cc1ccc2cc(/C=N/Nc3ccc(C(=O)O)cc3)c(Cl)nc2c1,–,1260 nM (active)
CN1CCN(S(=O)(=O)c2cccc(C(=O)Nc3cccc(S(N)(=O)=O)c3)c2)CC1,-8.11%,–
O=C(Nc1ccc2c(c1)OCCO2)C1CCCN(c2ncccn2)C1 (stereo not drawn),–,316 nM (active)
O=C(NCCS(=O)(=O)NCc1ccc(F)cc1)c1ccccc1,-1.67%,–
CCN(CC(=O)Nc1c(F)cccc1F)C(=O)c1cnc(C)cn1,0.956%,–
O=C(COC(=O)c1ccc(Oc2ccccc2)cc1)Nc1nnc(-c2ccccc2)o1,-3.52%,–
CCC1CCC2(CC1)NC(=O)N(CC(=O)Nc1ccc(OC)cc1)C2=O (stereo not drawn),-5.48%,–
Cc1cc(C(C)(C)C)n2nc(C)c(-c3ccccc3)c2n1,-0.824%,–
Cc1cc(C)nc(NC(=O)/C=C/c2ccc(Cl)cc2)n1,15.4%,–

Compound,"activation, negative = inhibition",Potency
COc1ccc(S(=O)(=O)Nc2ccc3cn[nH]c3c2)cc1[N+](=O)[O-],7.24%,–
O=C(c1ccc(F)cc1)N1CCC(n2nnc3ccccc32)CC1,–,1120 nM (active)
CCOC(=O)c1ccc(NC(=O)CNC(=O)c2ccco2)cc1,-2.6%,–
O=C(Nc1ccncc1)c1cc2ccccc2o1,28.1%,–
Cc1c(C(=O)Nc2ccccc2)sc2nc3n(c(=O)c12)CCCCC3,–,2510 nM (active)
Cc1ccc(C(=O)Nc2ccc(C)c(S(=O)(=O)N(C)C)c2)s1,–,1000 nM (active)
O=C(Nc1cccc(F)c1)NC1CCCCCCC1,–,3550 nM (active)
COc1ccc(Cl)cc1NC(=O)CN(C)C(=O)c1ccc2n[nH]nc2c1,-1.33%,–
CSCC[C@H](NC(=O)OC(C)(C)C)C(=O)N/N=C/c1cc2ccc(C)cc2nc1Cl,0.316%,–
O=C(O)C1CCN(C(=O)OCc2ccccc2)CC1,–,4470 nM (active)
Cc1ccc(C(=O)c2c(NC(=O)c3ccccc3)sc(C)c2C)cc1,-0.247%,–
c1ccc(C2CCC(N3CCC(N4CCCCC4)CC3)CC2)cc1 (stereo not drawn),-8.43%,–
CCCC(=O)N(CCN1CCOCC1)c1nc2ccc(OCC)cc2s1,6.31%,–
O=C(NC1CCCCCC1)C1CCN(C(=O)c2ccc(Cl)cc2)CC1,-5.39%,–
O=C(NNc1ccccn1)c1ccc(Cl)nc1,-6.69%,–
CC1CCCN(c2ccc(C(=O)NCCc3ccccc3)cn2)C1 (stereo not drawn),–,2510 nM (active)
CN(C)CCCN(C(=O)c1ccc(S(=O)(=O)N2CCCCCC2)cc1)c1nc2cc3c(cc2s1)OCCO3,0.137%,–
COc1ccc(C2(C)ON(c3ccccc3C(F)(F)F)C2=O)cc1 (stereo not drawn),-2.59%,–
S=c1[nH]nc(-c2cccnc2)n1/N=C/C(Cl)=C\c1ccccc1,–,3160 nM (active)
CCN(CC(=O)Nc1ccccc1C(F)(F)F)C(=O)C1CCN(C(=O)Nc2ccccc2)CC1,-3.7%,–
COc1ccc(C(=O)NNC(=O)c2cnccn2)cc1[N+](=O)[O-],0.405%,–
c1ccc(-n2nc3ccccc3n2)cc1,-3.95%,–
O=C(CNC(=O)c1ccccc1Br)NCCSc1ccc(Br)cc1,-4.71%,–

Compound,"activation, negative = inhibition",Potency
CCOc1ccc(NC(=O)CN(C)C(=O)CCSc2ccc(F)cc2)cc1OCC,-5.95%,–
c1ccc(CCc2nc(-c3ccncc3)no2)cc1,5.11%,–
N#Cc1nc(Cc2ccccc2)oc1NCCc1ccccc1,–,3160 nM (active)
O=S(=O)(NCc1ccc2c(c1)OCO2)c1cccc2nsnc12,1.17%,–
Cc1ccc(-c2noc(CSc3nnc(-c4ccncc4)n3-c3ccc(F)cc3)n2)cc1,-5.23%,–
CN(CCN1CCOCC1)Cc1nc(-c2ccc3c(c2)OCO3)no1,2.86%,–
O=C(N/N=C/c1ccc([N+](=O)[O-])cc1)C(=O)N1CCCC1,-0.644%,–
Clc1ccc(-c2ncc3ccccn23)c(Cl)c1,-3.01%,–
CCc1sc(C(=O)N2CCN(CC(=O)Nc3cccc(F)c3)CC2)cc1C,-2.46%,–
CC1(C)CC(=O)C=C(c2ccc(Cl)c(C(F)(F)F)c2)C1,-1.53%,–
O=C(Nc1cccc(-c2nc3ncccc3o2)c1)c1ccco1,2.52%,–
COc1cccc(/C=C2\C=C(c3ccc(C)cc3)OC2=O)c1OC(C)=O,1.65%,–
O=C(NCCCN1CCOCC1)c1cc(-c2cccc(O)c2)on1,-6.12%,–
c1ccc2[nH]c(-c3nc4ccccc4[nH]3)nc2c1,–,631 nM (active)
COc1cccc(/C=C/c2ccc3ccccc3n2)c1OC(C)=O,–,447 nM (active)
CCn1c(SCC(=O)Nc2nc3ccc(OC)cc3s2)nnc1-c1ccoc1C,28.2%,–
CC(=O)Nc1ccc(SC[C@H](Cc2ccccc2)N2CC[C@@H](C)CCC2=O)cc1,-2.39%,–
CC1Cc2ccccc2N1S(=O)(=O)c1cccc(C(=O)NCC(c2ccco2)N2CCCC2)c1 (stereo not drawn),-2%,–
N#Cc1nc(Cc2cccc3ccccc23)oc1NCc1ccc2c(c1)OCO2,1.47%,–
CC1(NC(=O)CCS(=O)(=O)c2ccc(Cl)cc2)CCS(=O)(=O)C1 (stereo not drawn),-0.164%,–
COC(=O)c1ccc(NC(=O)c2ccco2)cc1,–,2820 nM (active)
COc1ccc(NC(=O)c2ccc(C#CC(C)(C)O)cc2)cc1,27.7%,–
CCCc1ccc(C(=O)COC(=O)CN2C(=O)NC3(CCCCC3C)C2=O)cc1 (stereo not drawn),0.0937%,–

Compound,"activation, negative = inhibition",Potency
CCOC(=O)Cn1nnnc1C,-2.92%,–
Cn1c2cc(B(O)O)sc2c2cnn(Cc3ccccc3F)c(=O)c21,-3.22%,–
CN(CC(=O)NCCc1ccc(F)cc1)CC(=O)Nc1ccc(F)c(F)c1F,-3.52%,–
Cc1ccc2c(c1)c1ncnc(N3CCc4ccccc4C3)c1n2C,28.8%,–
Cc1cc(C(=O)NNC(=O)c2ccccc2O)c(C)o1,-2.2%,–
O=C(CNc1ccccc1N1CCCC1=O)Nc1cc(Cl)ccc1-n1cncn1,-4.84%,–
CCOc1ccc(NC(=O)CN(C)C(=O)Cc2sc(C)nc2-c2ccc(F)cc2)cc1OCC,-1.33%,–
O=c1ccc(S(=O)(=O)N2CCCC2)cn1Cc1nc(-c2ccccc2)no1,-5.62%,–
O=C(O)c1cccc(NC(=S)N/N=C/c2c[nH]c3ccccc23)c1,–,3550 nM (active)
CCOC(=O)c1ccc(NC(=O)C2CC(=O)N(c3ccc4c(c3)OCCO4)C2)cc1 (stereo not drawn),-3.72%,–
Cc1ccc(NC(=O)c2cccc(S(=O)(=O)N3CCCc4ccccc43)c2)nc1,0.722%,–
COc1cccc(-c2nnc(N(C)C(=O)c3ccno3)s2)c1,21.5%,–
COc1ccc(C(=O)NC2CCN(C(=S)NCCc3ccccc3)CC2)cc1,-5.13%,–
O=C(Nc1cccc(Cl)c1N1CCOCC1)c1ccc2c(c1)OCCO2,-2.62%,–
Cn1c(S(=O)(=O)O)nc2ccccc21,0.212%,–
COc1cccc(N2CCN(CC(=O)Nc3ccnn3C3CCCC3)CC2)c1,-21.1%,–
COc1ccc(OCc2n[nH]c(=S)n2N)cc1,-6.39%,–
COc1ccc(-c2cc(C(=O)N3CCN(c4ccc(F)cc4)CC3)no2)cc1,-6.51%,–
COc1ccc(OC)c(NC(=O)c2cnn(-c3ccccc3Cl)c2NC(=O)c2ccco2)c1,3.75%,–
CCOC(=O)c1ccc(-c2ccc(C(=O)Nc3cccnc3)o2)cc1,–,2240 nM (active)
Cc1ccc(-c2csc(NC(=O)c3cccs3)n2)cc1,–,3550 nM (active)
